# High-throughput results from PubChem BioAssay.
# Rows were chosen to be rich in hits. Some 22% of all compounds tested hit in one or more screens of this group.
# Pf growth 96h: inhibits malaria parasite growth, 96 h | P. falciparum luciferase reporter growth, 96 h | Potency, µM (series often up to 28.7 µM), without a hit: top-dose activity change, negative = inhibition, hits mostly inhibitors | 320,000 tested, 6.9% active | AID 504834; also: potency is read from the fitted curve at half-maximal effect; % is scaled to controls: 0 for no effect and ±100 for the full control effect
#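 Two parasite generations (96 h, 37 C, 5% CO2) of compound exposure in infected erythrocytes (0.05% parasitemia, 2% hematocrit). Luciferase-reporter P. falciparum; decreased luminescence indicates inhibited growth, aimed at apicoplast-acting delayed death.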
# Shiga inhibitor: blocks Shiga toxin action in Vero cells | Vero cells, Shiga toxin protein synthesis inhibition reporter | 290,000 tested, 9.2% active | inhibition, % at 38.7 µM; in the data active = inhibition mostly above about 28%, no sharp cut-off; inactive = mostly below about 43%; also: 0% is about no effect
# CHX counter: counter-screen for Shiga toxin inhibitors: cycloheximide protein synthesis inhibition; max response, %; cell reporter, cycloheximide protein synthesis inhibition counterscreen; AID 2314; 300,000 tested, 12% active; in the data active = max response mostly above about 13%, no sharp cut-off; inactive = mostly below about 14%; also: read at 38.3 µM for the half of the compounds with a filed dose; 0% is about no effect
# LmPK inh: blocks Leishmania mexicana pyruvate kinase activity; purified LmPK, Kinase-Glo ATP luminescence, 1 h; AID 1721; Q27686; Potency, µM (series often up to 57.5 µM), without a hit: at the top dose activity change, negative = inhibition, usual class: inhibitors; 290,000 tested, 0.37% active; also: potency is read from the fitted curve at half-maximal effect; % is scaled to controls: 0 for no effect and ±100 for the full control effect
# Target sequence (Q27686 whole entry, looked up): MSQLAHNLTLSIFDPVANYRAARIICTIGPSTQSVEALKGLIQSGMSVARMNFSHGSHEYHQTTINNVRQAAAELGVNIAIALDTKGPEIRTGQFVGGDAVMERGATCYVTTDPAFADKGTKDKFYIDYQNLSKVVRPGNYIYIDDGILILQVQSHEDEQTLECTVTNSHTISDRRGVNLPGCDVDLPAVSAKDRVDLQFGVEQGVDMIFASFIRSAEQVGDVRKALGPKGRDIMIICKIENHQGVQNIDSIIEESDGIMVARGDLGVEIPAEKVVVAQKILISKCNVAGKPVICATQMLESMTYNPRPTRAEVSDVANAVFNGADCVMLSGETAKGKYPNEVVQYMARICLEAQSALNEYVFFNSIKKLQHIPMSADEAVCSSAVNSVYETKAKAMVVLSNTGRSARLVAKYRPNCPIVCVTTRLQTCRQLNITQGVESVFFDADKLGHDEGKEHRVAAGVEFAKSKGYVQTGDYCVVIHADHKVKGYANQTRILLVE
#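 Purified LmPK (0.1 nM) with 0.5 mM PEP and 0.1 mM ADP in imidazole buffer pH 7.2 with MgCl2/KCl, 1 h at room temperature. ATP formed was read by luciferase luminescence and normalized to no-enzyme and uninhibited controls.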
# Pf growth 48h: inhibits P. falciparum growth in the first generation, 48 h; P. falciparum luciferase growth in erythrocytes, 48 h; Potency, µM (highest dose often 28.7 µM), for the others: at the top dose activity change, negative = inhibition, hits mostly inhibitors; 310,000 tested, 5.9% active; AID 504832; also: potency is read from the fitted curve at half-maximal effect; % is scaled to controls: 0 for no effect and ±100 for the full control effect
#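 Parasite viability was followed by luminescence of a genomically integrated firefly luciferase. Cultures held 0.1% parasitemia at 2% hematocrit (final), incubated under 5% CO2 at 37 C.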
# * marks the source's active call; other numbers are inactive results; u = inconclusive; x = no result shown; + = active, no number; [ ] = another dose, or the depositor's remark. Unless noted, calls follow the shape of the dose curve; as a rule, active = well fitted inhibition curve with a large enough effect; inconclusive = small, poorly fitted or top-dose-only effect, or another doubt; inactive = no such curve, though single readings can be large or run the other way.
SMILES,Pf growth 96h,Shiga inhibitor,CHX counter,LmPK inh,Pf growth 48h
Cc1ccc(CNC(=O)c2cc3cc(Br)ccc3oc2=N)cc1,23.3%,-9.5,-2.3,-9.0%,4.8%
CN(C)S(=O)(=O)c1ccc(Cl)c(C(=O)Nc2cccc3ncccc23)c1,-13.8%,-4.6,-2.8,3.8%,-20.3%
O=C(CSc1nc2ccccc2n1CC(=O)N1CCOCC1)N1CCCC1,u,-3.9,-3.7,0.4%,11.1%
Clc1ccc(-c2nc(-c3ccccn3)no2)cc1Cl,492.3%,77.2*,65.7*,u,-5.5%
Cc1onc(-c2c(Cl)cccc2Cl)c1C(=O)N1CCN(c2ccccc2F)CC1,u,1.3,-1.3,-2.0%,13.1µM*
C[n+]1ccn(CC(=O)c2cccs2)c1,u,-7.2,-1.0,-7.2%,-16.9%
CCCCN(C)C(=O)c1cc2c(s1)-c1ccccc1S(=O)(=O)C2,18.2%,45.1,20.9*,-2.0%,33.7%
COc1cccc(C(=O)Nc2ccc(C3CC3(Cl)Cl)cc2)c1 (configuration not stated),51.3%,84.7*,28.2*,u,408.4%
COc1cccc(NC(=O)c2cnc(SC)nc2)c1,-17.3%,27.0,21.3*,1.9%,78.0%
COc1ccc(NC(=O)c2ccc(-c3ccc(-c4noc(C)n4)cc3C)cc2)cc1N1CCN(C)CC1,2.62µM*,x,x,x,3.29µM*
Cc1ccc(Cl)cc1N(CC(=O)NC(C)c1ccccc1)S(C)(=O)=O (configuration not stated),-17.9%,-1.6,-3.7,-5.9%,39.6%
CCCCCC(=O)Nc1nc(C)c(-c2csc(Nc3cc(Cl)ccc3OC)n2)s1,3.7µM*,-11.6,16.4,1.1%,7.38µM*
Cc1ccc(NS(=O)(=O)c2c(C)nc3sccn3c2=O)c(C)c1,u,2.3,0.9,1.6%,-3.6%
Cc1c(N(C(=O)CNC(=O)c2ccccc2)C2(C(=O)NC3CCCC3)CCCCC2)c(=O)n(-c2ccccc2)n1C,u,3.4,-2.8,5.4%,3.7µM*
Cc1cc(C)cc(NC(=O)CN2CCC(C(=O)c3ccccc3)CC2)c1,20.1%,-3.4,-5.5,0.7%,-9.2%
Cc1ccc(N2C(=O)N(CC(=O)Nc3ccc(C)cc3Cl)C(=O)C2C)cc1 (configuration not stated),-2.8%,x,x,x,13.7%
Cn1cc(CNCc2cn[nH]c2-c2ccc(F)cc2)c(-c2ccc3c(c2)OCCO3)n1,-4.6%,10.5,-3.5,6.6%,14.9%
COc1ccc(C[C@@H]2c3cc(OC)c(OC)cc3CC[N@+]2(C)CCC(=O)OCCCCCOC(=O)CC[N@@+]2(C)CCc3cc(OC)c(OC)cc3[C@H]2Cc2ccc(OC)c(OC)c2)cc1OC,2.3%[12.8 µM],x,x,x,-5.3%[12.8 µM]
CC1(C)C(=O)N(c2ccccc2Cl)C(=O)c2ccccc21,0.3%,16.9,-0.3,-9.3%,-2.3%
CCOC(=O)c1sc2nc(C)nc(SCC(=O)NC3CCS(=O)(=O)C3)c2c1C (configuration not stated),u,11.0,6.3,1.8%,-19.9%
CCN1CCC(Nc2ccnc3cc(Cl)ccc23)CC1,0.0041µM*,2.5,-0.9,-4.2%,0.0329µM*
O=C(CSC1=NNC(c2ccccn2)S1)Nc1ccccc1 (configuration not stated),u,36.3,21.8*,-6.9%,u
CC[C@@]1(c2ccccc2)NC(=O)N(C)C1=O,-21.5%,x,x,x,-18.6%
Cc1c(NC(=O)C(C)OC(=O)/C=C/c2ccc3c(c2)OCO3)c(=O)n(-c2ccccc2)n1C (configuration not stated),u,88.7*,37.4*,0.4%,8.1%
CCCNC(=O)Nc1cc(OC)c(OC)cc1Cc1nccc2cc(OC)c(OC)cc12,-2.8%,0.5,-4.1,0.0%,7.7%
SMILES,Pf growth 96h,Shiga inhibitor,CHX counter,LmPK inh,Pf growth 48h
O=C(CN1CCN(c2ccccc2)CC1)Nc1cccc(C(F)(F)F)c1,-24.2%,12.8,-2.1,-0.2%,5.3%
COc1cccc(CNc2nc3nc(C)c(Cl)c(=O)n3[nH]2)c1,4.0%,4.1,3.5,1.0%,12.4%
COc1cccc(/C=N/NC(=O)CC(C)O)c1OC/C=C/c1ccccc1 (configuration not stated),3.8%,22.5,4.3,-2.6%,-19.1%
O=C(O)C1CCC(N2C(=O)c3c(Cl)c(Cl)c(Cl)c(Cl)c3C2=O)CC1 (configuration not stated),u,x,-2.8,-4.9%,0.0%
COc1ccc(-c2nc3nc(C)cc(C)n3n2)cc1,x,37.0*,16.9*,u,109.6%
O=c1c2ccccc2nc2n1CCCS2,-2.0%,-12.8,-3.5,-3.9%,4.1%
Cc1ccc(CCNC(=O)C(C)n2nc(C)c3c(C)n(-c4ccccc4)nc3c2=O)cc1 (configuration not stated),u,6.0,-8.6,-8.1%,-13.8%
FC(F)Oc1ccc(NC(=S)NNc2ccnc3cc(Cl)ccc23)cc1,u,-1.5,7.9,-5.9%,8.28µM*
c1ccc2c3c([nH]c2c1)C(C1CCCCC1)N(Cc1ncc[nH]1)CC3 (configuration not stated),u,-4.7,8.6,3.0%,2.08µM*
O=C(CCc1nnc(CCCCc2ccccc2)o1)NCCN1CCOC1=O,u,84.4*,21.5*,1.3%,8.0%
COc1cc2cc(C(=O)Nc3ccccc3)c(N)nc2cc1OC,u,-11.1,-3.4,-0.3%,2.33µM*
Cc1ccc(C)c(NC(=S)c2ccc3ccccc3n2)c1,-16.0%,74.7*,44.4*,-3.3%,88.5%
Cn1c(N)c(C(=O)CSc2nc(N)cc(N)n2)c(=O)n(C)c1=O,15.4%,24.7,-2.3,2.5%,15.5%
O=C(O)CCC(=O)Nc1ccc(Sc2ccc([N+](=O)[O-])cc2)cc1,-7.1%,-9.0,-1.4,3.2%,9.3%
COc1ccc(-c2noc(CN3CCCC(OCc4ccccn4)C3)n2)cc1 (configuration not stated),u,2.7,0.6,3.6%,u
O=C(Nc1ccc2c(c1)OCCO2)c1cnn(-c2ccccc2)n1,34.0%,x,x,x,318.5%
CC(=O)n1cc(/C=N/NC(=O)c2ccc(Cl)cc2)c2ccccc21,u,61.3*,41.0*,0.9%,74.0%
COc1ccc(OC)c(S(=O)(=O)NCc2nc3nc(C)cc(C)n3n2)c1,13.1µM*,21.2,-2.5,-3.4%,-7.2%
CCc1ccc(-c2nnn(CCC#N)n2)cc1,-14.4%,39.5*,29.5*,5.8%,35.9%
CCOc1ccccc1N1CCN(Cc2cccc(OC)c2O)CC1,x,-10.9,1.5,-0.8%,3.29µM*
O=[N+]([O-])c1ncccc1OCc1ccccc1Br,14.7%,-5.2,7.7,-5.5%,6.5%
